Compound activity as filed in PubChem.
The entries come from a sample that favours hits as a whole.
Tgondii IFNg: T. gondii growth inhibition with IFN-gamma, primary screen, cell-based; 3.8% of 69,000 active; activity change, negative = inhibition, % (concentration not given with the values); Toxoplasma gondii growth in IFN-gamma-treated host cells; hits give low values; AID 1259416, 2018; in the data active = activity change below about -70%, passing the limit was not always enough;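 also: host cells are HeLa cells infected with Toxoplasma gondii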
Each line names hits and unclear results; the compound was inactive in the other large screens; ! = repeats disagree.

COc1ccc(-c2noc(-c3c(O)c4cc(Cl)ccc4[nH]c3=O)n2)cc1	none
Cn1cc(N2CC3(CCN(S(C)(=O)=O)C3)CC2=O)cn1 (stereo not drawn)	none
CC(C)c1cc(C2CCN(C(=O)C[C@@H](C)c3ccccc3)CC2)[nH]n1	none
CCCCCc1nc(N)c(C#N)c(-c2ccco2)c1CCCC	Tgondii IFNg -91
NC(=O)c1csc(-c2cccc(C(=O)O)c2)n1	none
CC(C)(C)c1ccc(C2=NNC(SCC(=O)c3ccccc3)=NN2)cc1	none
CCCC(=O)N1CC2(C1)CN(C(=O)c1ccc(F)cc1)[C@H](CO)c1[nH]c3cc(OC)ccc3c12	none
Cc1ccc2c(c1)NC1(CCN(C(=O)c3ccccc3C)CC1)c1cccn1-2	none
CC1CCN(CCNS(=O)(=O)c2ccc3[nH]c(=O)ccc3c2)CC1	none
Cc1ccc(C(=O)N2CCC3(CC2)CC(c2ccncc2)C(=O)N3)cc1 (stereo not drawn)	none
Cc1ccccc1S(=O)(=O)N1C[C@H](O)COC[C@H]2O[C@@H](CC(=O)N3CCCCC3)CC[C@@H]21	none
CCCN1CC(NC(=O)c2cc3ccccc3s2)CC1=O (stereo not drawn)	none
COc1cccc(-c2cnc(N(C)C)nc2C2CCCN(C(=O)Cc3c(C)noc3C)C2)c1 (stereo not drawn)	none
COc1cc2ncnc(Nc3ccc(F)c(Cl)c3)c2cc1OCCCN1CCOCC1	none
Cc1noc(C)c1NC(=O)Nc1ccc2c(c1)C(=O)N([C@@H](C)CO)C[C@H](C)[C@H](CN(C)S(=O)(=O)c1cccs1)OCCCC[C@H](C)O2	none
CCN1C(=O)CCc2cc(NC(=O)C3CCCC3)ccc21	none
COc1ccc(CC2(CO)CCN(c3ncnc4c3CCC4)CC2)cc1	none
CNC(=O)[C@@H]1C[C@H](N)CN1C(=O)CCc1ccc(-c2ccc(Cl)cc2)[nH]1	none
Cc1ccc(-c2nnc(-c3nc(NCc4ccccn4)c4ccccc4n3)o2)cc1	Tgondii IFNg -94
COc1ccc(NC(=O)C(=O)NCCc2csc(-c3ccc(F)cc3)n2)cc1OC	none
CCn1nc(C(=O)N2CCN(c3ccccc3)CC2)c2c1CCN(C(=O)c1ccc3ccccc3c1)C2	none
COc1ccc(NC(=O)C(=O)NCCc2csc(-c3ccc(Cl)cc3)n2)cc1OC	none
O=C(NCc1cccc(F)c1)N1CC[C@H](O)[C@@H]1Cc1cccnc1	none
CN(C)CCN1CC2(CCN(C(=O)c3ccc[nH]3)CC2)OCC1=O	none
Cc1ccc(NC(=O)c2c(O)c3cccnc3n(-c3cccc(F)c3)c2=O)cc1C	none
O=C(COc1ccccc1)NCCCNC(=O)c1cccnc1	none
C[C@H]1CCCCO[C@H](CN(C)CC2CC2)[C@@H](C)CN([C@@H](C)CO)C(=O)c2cc(NC(=O)c3ccccc3)ccc2O1	none
O=C(NCc1cccc(Cl)c1)c1c(O)c2cccnc2n(-c2cccc(F)c2)c1=O	none
CC[C@@]1(O)C(=O)OCc2c1cc1n(c2=O)Cc2cc3c(CN(C)C)c(O)ccc3nc2-1	Tgondii IFNg -78
CCN1CCN(Cc2ccc(NC(=O)C3=C(C)C(=O)OC34CCN(Cc3ccccc3)CC4)cc2)CC1	none
CN1C(=O)c2cc(NC(=O)Cc3cccs3)ccc2OC[C@@H]2O[C@H](CC(=O)NCC3CCCCC3)CC[C@H]21	none
CN1CC2(CCN(C(=O)c3csc(-c4cccs4)n3)C2)OC1=O (stereo not drawn)	none
Cc1cc(C)n(-c2c(Cl)cc(C(F)(F)F)cc2Cl)n1	none
COc1ccccc1CNc1nc(-c2nnc(-c3ccccc3)o2)nc2ccccc12	Tgondii IFNg -96
Cc1cccc(C)c1NC(=O)C(=O)NCCc1csc(-c2ccc(F)cc2)n1	Tgondii IFNg -78
CC(C)COC1C2CCCC1CN(c1nncs1)C2 (stereo not drawn)	none
Cc1noc(C)c1NC(=O)N(C)C[C@@H]1Oc2ccc(NC(=O)Cc3cn(C)c4ccccc34)cc2CC(=O)N([C@@H](C)CO)C[C@H]1C	none
Cc1ccc(CN2CCc3nc(N4CCOCC4)nc(NC(C)C)c3C2)s1	Tgondii IFNg -98
COc1cccc(NC(=O)C(=O)NCCc2csc(-c3ccc(Cl)cc3)n2)c1	none
COCC(=O)N(C)CCOc1c(C)ccc(C)c1C	Tgondii IFNg -78
Cc1c(CN2CCCC2c2ccccn2)[nH]c2ccc(F)cc12 (stereo not drawn)	none
Cc1csc2c(N3CCC(O)(CO)CC3)ncnc12	none
COc1ccc(F)c([C@@H]2NC(=O)CC[C@H]2NCc2cn[nH]c2-c2ccccc2)c1	none
OC(CCCc1ccccc1)(c1ccc(Cl)cc1)c1ccc(Cl)cc1	Tgondii IFNg -80.0
Cc1nc(-c2cccc(F)c2)sc1CCNC(=O)COc1ccccc1F	none
COc1ccc(S(=O)(=O)N2CCC(c3ccc4c(C)nn(C)c4n3)CC2)cc1	Tgondii IFNg -90.9
CCCN1CCC2(CC1)NC(=O)N(C1CCN(C(=O)c3cc4c(C)cccc4[nH]3)C1)C2=O (stereo not drawn)	none
COCCN1C2(CCN(S(=O)(=O)c3ccccc3)C2)c2ccccc2S1(=O)=O (stereo not drawn)	none
COc1cc(-c2cccc(O)c2)ncn1	none
Clc1cncc(Oc2ccc(-n3cccc3)cn2)c1	none
CC(=O)Nc1cccc(C(=O)N(Cc2ccsc2)CC2CCCO2)c1 (stereo not drawn)	none
c1ccc(-c2[nH]ncc2-c2ccnc3ccccc23)nc1	Tgondii IFNg -80!
CCOC(=O)N1CCC(N(C)Cc2nc3ccc(C)cc3[nH]2)CC1	none
CCC(CC)C(=O)Nc1nnc(-c2cccs2)s1	none
COc1ccc(NC(=O)N(C)C[C@@H]2OCc3cnnn3CCCC(=O)N([C@H](C)CO)C[C@@H]2C)c(OC)c1	none
CCN1c2cc(C)ccc2-n2cccc2C12CCN(C(=O)Nc1ccc(C)c(C)c1)CC2	Tgondii IFNg -93
COC(=O)C1=C(C)NC(C)=C(C(=O)OCCN2CCN(C(c3ccccc3)c3ccccc3)CC2)C1c1cccc([N+](=O)[O-])c1 (stereo not drawn)	Tgondii IFNg -84.0!
CC(=O)N1CCO[C@]2(CCC[C@H]2COc2ccccn2)C1	none
Cc1ccc(NC(=O)CN2C(=O)CCc3cc(S(=O)(=O)N4CCCC4)ccc32)cc1	none
Cc1ccc(C2(O)CCN(Cc3[nH]cc(C)c(=O)c3C)CC2)nc1	none
CN(C)Cc1cc(C2CCCN2C(=O)CCCOc2cccc(F)c2)nn1C (stereo not drawn)	none
CCOc1ccc(S(=O)(=O)N2CCC3(CC2)c2cccn2-c2ccc(C)cc2N3CC)cc1	Tgondii IFNg -92
Cc1ccc(NC(=O)Cn2c(=O)ccc3cc(S(=O)(=O)N4CCC(C)CC4)ccc32)cc1Cl	Tgondii IFNg -93
Cc1ccc(O)c(CN(Cc2cccnc2)Cc2ccc3c(c2)OCO3)n1	none
CNC(=O)c1nc2c(s1)CCN(C(=O)NCc1ccccc1)CC2	none
CNC(=O)c1cc(-c2ccn[nH]2)ccc1Cl	none
C[C@H](CO)N1C[C@H](C)[C@H](CN(C)C(=O)Nc2cccc3ccccc23)Oc2ncccc2C1=O	Tgondii IFNg -119
CCNC(=O)c1nc(Nc2ccc(CC)cc2)c2ccccc2n1	none
COc1ccc2[nH]c3c(c2c1)CCNC31C(=O)N(CCC(C)C)c2ccccc21 (stereo not drawn)	none
COc1ccc(-c2nc(-c3ccncc3)[nH]c(=O)n2)cc1	none
CC(C)[C@@H]1C/C=C\CCNC(=O)[C@@H](C)CC(=O)N1	none
Cc1oc(-c2ccc(NC(=O)c3cccc(C(F)(F)F)c3)cc2)nc1Cn1cccn1	none
Cc1ccc2[nH]c3c(=O)n(CCCN4CCN(C)CC4)cnc3c2c1	none
O[C@]12CCCC[C@H]1CN(Cc1ccc(-n3cncn3)cc1)CC2	none
Clc1ccc(-c2nc(NCc3ccc4c(c3)OCO4)ncc2-c2ncc[nH]2)cc1	Tgondii IFNg -106
COC(=O)C[C@H]1C(C)(C)C(=O)[C@@H]2CC3=C(CC[C@]4(C)C3=CC(=O)O[C@H]4c3ccoc3)[C@@]1(C)C2=O	none
CCn1c(C2CCCNC2)nn(CCSc2ccccc2)c1=O (stereo not drawn)	none
CC[C@@H]1C[C@H](C(F)(F)F)n2nc(C3CCN(C(=O)c4cc(C(C)C)on4)C3)cc2N1 (stereo partly drawn)	none
C[C@H](CO)N1C[C@H](C)[C@@H](CN(C)S(=O)(=O)c2ccccc2C#N)OCc2cnnn2CCCC1=O	none
COc1ncc(C(=O)N2CCOC(c3ccc(Cl)c(Cl)c3)C2)cn1 (stereo not drawn)	none
C[C@@H]1CN([C@H](C)CO)C(=O)c2cc(NS(=O)(=O)c3ccc(Cl)cc3)ccc2O[C@@H](C)CCCCO[C@@H]1CN(C)Cc1ccncc1	Tgondii IFNg -112
CCN1c2cc(C)ccc2-n2cccc2C12CCN(S(=O)(=O)Cc1ccccc1)CC2	none
C/C=C/c1ccc(C2[C@@H]3CN(C(=O)Nc4ccc(C(F)(F)F)cc4)C[C@H]2N3)cc1 (stereo partly drawn)	Tgondii IFNg -79!
COCc1nnc(NC(=O)CSCc2ccc(Cl)c(Cl)c2)s1	none
Cn1cnc(S(=O)(=O)N[C@H]2CC[C@H](CC(=O)NCC3CCCCC3)O[C@H]2CO)c1	none
